Test in all cases: NCI-60 one-dose screen, 48 h (100 = growth as untreated, 0 = no growth, -100 = all killed)
What all share (details): 10 µM unless noted

For assay [1], the system named is HCT-15 colon.
The subject of assay [2] is SNB-75 CNS.
In assay [3] the test system is SNB-19 CNS.
For assay [4], the system named is U251 CNS.
Assay [5] relates to PC-3 prostate.
Assay [6] has as its system SK-MEL-5 melanoma.
Assay [7] concerns UACC-62 melanoma.
Assay [8] concerns SK-MEL-28 melanoma.
Assay [9] concerns LOX IMVI melanoma.

Compounds without any hit were thinned out: in the full panel of roughly 83,000, 20% have a hit.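 Single-dose data. Exposure time 48 hours. Values below 10 considered active.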 Unmarked numbers belong to inactive results. Activity calls are given as the source filed them.

Growth data for 30 compounds are collected here from PubChem BioAssay (NCI).

Consider `CN1CCN(CCOc2ccc(-c3cnc4c(-c5ccccc5F)cnn4c3)cc2)CC1`, for which the growth in [1] is 3.14% (active); in [2] it was 120%; in assay [3], 69.1%; in assay [4] it was 2.35% (active); in assay [5] it was 32.4%; in assay [6], 35%. The growth in assay [7] is -10.7% (active); in [8], 59.5%.
As to `COc1ccc(C2c3ccccc3NC(=O)N2C2CCN(C)CC2)c(OC)c1` (stereo unspecified), the growth in assay [1] was 95.6%; in [2], 72.7%; in assay [3], 93%; in assay [4] it was 100%; in assay [5], 94.4%; in assay [6], 84.7%. In addition, in assay [9], the growth was 103%.
Turning to `O=C1/C(=C\c2ccco2)SC(=S)N1CCc1ccc(O)cc1`, the growth in assay [1] was 92.7%; in assay [2], 78.5%; in assay [3], 95.6%; in assay [4] it was 96.7%; in assay [5] it was 97.5%; in [6], 97.4%. Besides, the results for the growth in assay [7] and in assay [8] were 85.3% and 98.3%, respectively.
Turning to `COc1cc(-c2cc3ncccc3c3nc(N)c4cccnc4c23)cc(OC)c1OC`, the growth was 21.5% in assay [1]; 6.07% (active) in assay [2]; 44.5% in assay [3]; 18.9% in assay [4]; 22% in [5]; 15.8% in [6]. Also, the growth in assay [9] was 24.1%; in [8], 62.7%.
With `CCOc1ccc(NC(=O)c2ccccc2-c2ccccc2C(=O)O)cc1`, the growth in assay [1] was 106%; in assay [2] it was 91.3%; in assay [3] it was 98.8%; in [4], 112%; in [6], 106%; in [7], 99.2%. In assay [8], the growth is 109%.
For `CC(C)=CCC/C(C)=C/CC/C(C)=C/CSC[C@H](NC(=O)CCCCCN1CCN(C)CC1)C(=O)NC1CCCCCC1`, the growth is 0.0874% (active) in assay [1]; 73.8% in [2]; 81% in assay [3]; 33.2% in assay [4]; 51.9% in assay [5]; 79.9% in [6]. For the same compound, the growth in assay [7] is 3.45% (active); in assay [9], 25.3%; in assay [8] it was -56% (active).
On to `O=c1c(CNc2ccc(S(=O)(=O)Nc3nccs3)cc2)coc2ccccc12`, for which the growth in assay [1] is 99.9%; in assay [2], 73.8%; in assay [3] it was 95.4%; in [4], 95.4%; in [6], 98.3%; in [7], 97.9%. In addition, the growth in assay [8] is 121%.
As for `CC(C)=CCC[C@](C)(O)[C@H]1CC[C@]2(C)[C@@H]1CC[C@@H]1[C@@]3(C)C/C(=C/c4ccc(Br)cc4)C(=O)C(C)(C)[C@@H]3CC[C@]12C`, the growth in assay [1] was 85.4%; in [2] it was -50.3% (active); in assay [3] it was 95.2%; in [4] it was 86.9%; in assay [5], 70.5%; in assay [6], 96.8%. The growth in assay [7] is 78.6%; in assay [8] it was 100%.
As for `Cc1cc(Cl)nc(N(CCNc2ccnc3cc(Cl)ccc23)Cc2ccco2)n1`, the growth in assay [1] was 35.7%; in [2], 81.5%; in [3], 37.9%; in assay [4] it was 17.9%; in assay [5], 34.1%; in assay [6], 42.9%. Moreover, the growth in [8] is 3.02% (active).
Regarding `Nc1ncnc2nc(Br)[nH]c12`, the growth was 108% in [1]; 87.2% in [2]; 101% in [3]; 89.4% in assay [4]; 78.3% in assay [5]; 100% in assay [6]. The growth in assay [9] is 93.7%; in assay [8], 114%.
`Brc1ccc2[nH]cc(-c3nc(-c4c[nH]c5ncccc45)cs3)c2c1`: the growth in assay [1] is -32.3% (active); in [2], 37.3%; in assay [3], 68.8%; in assay [4], 27.7%; in assay [5], 38.1%; in assay [6], 54.7%. The results for the growth in [7] and in assay [8] were 41.9% and 71.6%, respectively.
Turning to `Fc1ccc2[nH]cc(-c3nc(-c4c[nH]c5ncccc45)cs3)c2c1`, the growth in assay [1] is 20.3%; in assay [2], -17.2% (active); in [3], 63.8%; in assay [4], 43.6%; in assay [5] it was 43.8%; in assay [6] it was 52.8%. Further, the growth is 48.5% in [7] and 89% in assay [8].
Take `Cc1ccc(S(=O)(=O)Nc2ccc(-c3cc(-c4cccc(F)c4)c(C#N)c(=O)[nH]3)cc2)cc1`: the growth in assay [1] was 58.2%; in [2], 85%; in assay [3], 84.3%; in [4], 71%; in assay [5], 68.8%; in [6], 82%. Besides, the growth is 60.3% in assay [7] and 97.4% in [8].
In the case of `CC(C)=CCC[C@](C)(O)[C@H]1CC[C@]2(C)[C@@H]1CC[C@@H]1[C@@]3(C)C/C(=C/c4cccc([N+](=O)[O-])c4)C(=O)C(C)(C)[C@@H]3CC[C@]12C`, the growth was 83.5% in assay [1]; 0.754% (active) in [2]; 96% in [3]; 85.7% in assay [4]; 101% in [6]; 78.1% in assay [7]. The growth in assay [8] is 104%.
In the case of `C/C(=N\Nc1ccc2ccccc2n1)c1ccccn1`, the growth was 22.6% in assay [1]; 35.3% in assay [2]; 23.8% in assay [3]; 4.2% (active) in [4]; 4.97% (active) in assay [5]; -57.5% (active) in assay [6]. The values for the growth in assay [7], in [9] and in [8] were -54.8% (active), -19.8% (active) and 30.2%, respectively.
In the case of `Cc1ccc(Sc2sc(-c3ccccc3)nc2[P+](c2ccccc2)(c2ccccc2)c2ccccc2)cc1`, the growth was 1.24% (active) in [1]; -3.74% (active) in assay [2]; 10.4% in [3]; 13.8% in assay [4]; -30.6% (active) in [5]; -97.6% (active) in assay [6]. Moreover, the growth is -33.7% (active) in assay [7] and 25.5% in [8].
`CC1(C)[C@@H](O)CC[C@]2(C)[C@H]3CC[C@@H]4[C@H]5[C@H](C(=O)/C=C/c6ccc(C(F)(F)F)cc6)CC[C@]5(CO)CC[C@@]4(C)[C@]3(C)CC[C@@H]12`: the growth in assay [1] is 34.4%; in assay [2], 60%; in assay [3], 61.1%; in [4], 53.6%; in [6] it was 13.1%; in assay [7], 36.5%. Besides, the growth in assay [8] is 54.6%.
For `Oc1ccccc1/C=N\NC(=S)Nc1ccc(F)cc1`, the growth in [1] was 21.8%; in [2], 43.1%; in [3], 36%; in [4], 27.7%; in [5], 40%; in [6], 6.1% (active). In addition, the growth in [7] was 2.27% (active); in [8], 30.8%.
On to `CC(=O)O[C@H]1CC[C@]2(C)[C@H]3CC=C4[C@@H]5[C@H](C)[C@@H](C)CC[C@]5(C(=O)NCCNCCNCCN)CC[C@@]4(C)[C@]3(C)CC[C@H]2C1(C)C`, for which the growth is 63.3% in assay [1]; 70.8% in assay [2]; 82.6% in assay [3]; 70.1% in assay [4]; 57.7% in assay [5]; 96.3% in assay [6]. In addition, the results for the growth in [7] and in [8] were 91.7% and 90.1%, respectively.
As to `CC(C)c1cc(C(=O)O)c(O)c(C(C)C)c1.CC(C)c1cc(C(=O)O)c(O)c(C(C)C)c1.[Mn]`, the growth is 108% in assay [1]; 106% in assay [2]; 91.6% in assay [3]; 98.3% in assay [4]; 98.2% in [5]; 94.3% in assay [6]. Moreover, the growth was 94.9% in assay [7] and 113% in assay [8].
For `CC1(C)C(=O)/C(=C\c2cccnc2)C[C@]2(C)[C@H]3CC[C@@H]4[C@@H](C(=O)/C=C/c5ccncc5)CC[C@@]4(C)[C@]3(C)CC[C@@H]12`, the growth was -36% (active) in assay [1]; 62.6% in assay [2]; 15.1% in [3]; -7.74% (active) in assay [4]; 19.5% in [5]; -10.9% (active) in assay [6]. For the same compound, the growth in assay [7] was -26.7% (active); in [8], 26.7%.
Regarding `CC(=O)O[C@@H]1CCN2C(=O)N(C)c3ccccc3[C@@H]2C1`, the growth is 103% in [1]; 89% in [2]; 98.3% in [3]; 102% in assay [4]; 89.1% in assay [5]; 104% in assay [6]. Further, the growth in [9] is 98.6%.
On to `CCCCC[C@H]1C/C=C2/C(=O)C=C[C@@H]2C/C=C\CCCC(=O)O[C@@H](CCCCC)C/C=C2/C(=O)C=C[C@@H]2C/C=C\CCCC(=O)O1`, for which the growth was -54.5% (active) in assay [1]; -80.8% (active) in assay [2]; -83.4% (active) in [3]; -94.3% (active) in assay [4]; -97.4% (active) in assay [6]; -81.9% (active) in [8].
Consider `COc1ccc2c3c(c4ccccc4cc13)C(=O)N(CCN(C)CCN)C2=O`, for which the growth is -67.1% (active) in assay [1]; 8.84% (active) in assay [2]; -36.9% (active) in assay [3]; -86.3% (active) in assay [4]; -63.2% (active) in [5]; -98% (active) in assay [6]. Further, the growth in assay [9] was -84.8% (active).
`C=C(C)[C@@H]1CC[C@]2(C)[C@H](CC[C@@H]3[C@H]4[C@H]5OC[C@@]4(CCC5(C)C)CC[C@]32C)[C@@]1(C)CCCN`: the growth in assay [1] was -79.6% (active); in assay [2] it was 95.2%; in assay [3], 94.2%; in [4], -19.2% (active); in assay [5], 64%; in assay [6] it was 97.4%. Further, the growth in assay [7] was 98.5%; in assay [8], 34.7%.
As to `CC(C)(C)c1ccc(OCCCCCCCN2CCNCC2)cc1`, the growth is -22.1% (active) in [1]; 51.8% in assay [2]; 54.4% in assay [3]; 12.9% in assay [4]; 28.1% in assay [5]; 43.9% in assay [6]. The results for the growth in [9] and in assay [8] were -77.8% (active) and 53%, respectively.
As for `Cc1cc(C)c(NC(=O)c2sc3nc4c(cc3c2N)CCCC4)c(C)c1`, the growth in assay [1] is 32.1%; in assay [2] it was 18.5%; in assay [3], 43.4%; in assay [4], 27.7%; in assay [5], 54%; in [6], 50.1%. In assay [9], the growth was 37.6%.
With `COc1cnc2c(c1)C(=O)c1c-2n(CCCNC2=NCCS2)c(=O)c2cc([N+](=O)[O-])ccc12`, the growth in [1] was -60.8% (active); in [2], 23.7%; in assay [3] it was 27.2%; in assay [4] it was -83.9% (active); in [5], -48.1% (active); in assay [6] it was -41% (active). The growth in [9] is -91.3% (active); in assay [8], -35.9% (active).
As to `Oc1cc(/C=C/c2nc(N3CCOCC3)c3cc(Cl)c(Cl)cc3n2)cc(O)c1O`, the growth is 98.9% in assay [1]; 91.5% in assay [2]; 102% in [3]; 102% in assay [4]; 101% in assay [5]; 90% in [6]. For the same compound, the growth is 98.8% in assay [7] and 109% in [8].
For `CCC1C(=O)COC1=O` (stereo unspecified), the growth is 103% in assay [1]; 91% in assay [2]; 99.3% in assay [3]; 85% in assay [4]; 74.3% in assay [5]; 102% in assay [6]. In addition, the values for the growth in [9] and in assay [8] were 93.2% and 112%, respectively.
